According to PubChem BioAssay AID1159580 (chemical genetic matrix, 2015):
The campaign covered roughly 5,500 compounds. About 2,000 (36%) were called active. About 18% were inconclusive and are not listed. Rule as the data show it: active = normalized growth mostly below about 0.91 (no sharp cut-off); inconclusive = no clear call, values can overlap the other calls; inactive = mostly above about 0.92. The list shows a part of the results.

Assay: chemical genetic growth profiling, strain panel (AID 1159580);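 also: tested at 20 µM; growth read once vehicle control cultures reached saturation at 30 °C; 1 = growth at the plate median or of vehicle wells; lower values mean less growth of the strain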
Conditions: growth OD

Measured: normalized growth

O=C(O)c1ccccc1O
inactive: S. cerevisiae deletion strains, locus YJR066W, strain TOR1, stronger effect = lower value 0.951 | S. cerevisiae deletion strains, locus YJR075W, strain HOC1, stronger effect = lower value 1.01 | S. cerevisiae deletion strains, locus YKL009W, strain mrt4, stronger effect = lower value 1.05 | S. cerevisiae deletion strains, locus YKL068W, stronger effect = lower value 0.982 | S. cerevisiae deletion strains, locus YKL085W, strain MDH1 (second series), stronger effect = lower value 0.989 | S. cerevisiae deletion strains, locus YKL085W, strain MDH1, stronger effect = lower value 0.989 | S. cerevisiae deletion strains, locus YKL160W, strain elf1, stronger effect = lower value 0.971 | S. cerevisiae deletion strains, locus YKL190W, strain CNB1, stronger effect = lower value 0.998 | S. cerevisiae deletion strains, locus YKR001C, strain vps1, stronger effect = lower value 1.02 | S. cerevisiae deletion strains, locus YKR091W, strain srl3, stronger effect = lower value 0.99 | S. cerevisiae deletion strains, locus YLL001W, strain dnm1, stronger effect = lower value 0.97 | S. cerevisiae deletion strains, locus YLL026W, stronger effect = lower value 0.991 | S. cerevisiae deletion strains, locus YLL041C, strain sdh2, stronger effect = lower value 0.99 | S. cerevisiae deletion strains, locus YLR027C, strain aat2, stronger effect = lower value 0.997 | S. cerevisiae deletion strains, locus YLR039C, strain RIC1, stronger effect = lower value 0.978 | S. cerevisiae deletion strains, locus YLR058C, strain SHM2, stronger effect = lower value 0.994 | S. cerevisiae deletion strains, locus YLR102C, strain apc9, stronger effect = lower value 1.01 | S. cerevisiae deletion strains, locus YLR113W, strain HOG1, stronger effect = lower value 0.987 | S. cerevisiae deletion strains, locus YLR221C, strain rsa3, stronger effect = lower value 1 | S. cerevisiae deletion strains, locus YLR258W, strain gsy2, stronger effect = lower value 0.979 | S. cerevisiae deletion strains, locus YLR262C, strain YPT6 (second series), stronger effect = lower value 0.957 | S. cerevisiae deletion strains, locus YLR262C, strain YPT6, stronger effect = lower value 0.973 | S. cerevisiae deletion strains, locus YLR268W, strain sec22, stronger effect = lower value 1.04 | S. cerevisiae deletion strains, locus YLR320W, strain mms22, stronger effect = lower value 1.03 | S. cerevisiae deletion strains, locus YLR330W, strain CHS5, stronger effect = lower value 1 | S. cerevisiae deletion strains, locus YLR342W, strain FKS1 (second series), stronger effect = lower value 1.01 | S. cerevisiae deletion strains, locus YLR342W, strain FKS1, stronger effect = lower value 0.975 | S. cerevisiae deletion strains, locus YLR357W, strain rsc2, stronger effect = lower value 0.956 | S. cerevisiae deletion strains, locus YLR370C, strain arc18, stronger effect = lower value 0.988 | S. cerevisiae deletion strains, locus YLR371W, strain rom2, stronger effect = lower value 1.01 | S. cerevisiae deletion strains, locus YLR384C, strain iki3, stronger effect = lower value 0.96 | S. cerevisiae deletion strains, locus YLR418C, strain cdc73, stronger effect = lower value 1.01 | S. cerevisiae deletion strains, locus YML016C, strain PPZ1, stronger effect = lower value 1 | S. cerevisiae deletion strains, locus YML032C, strain rad52, stronger effect = lower value 1.04 | S. cerevisiae deletion strains, locus YML120C, strain ndi1, stronger effect = lower value 0.985 | S. cerevisiae deletion strains, locus YML124C, strain tub3, stronger effect = lower value 1.01 | S. cerevisiae deletion strains, locus YMR058W, strain fet3, stronger effect = lower value 0.998 | S. cerevisiae deletion strains, locus YMR078C, strain ctf18, stronger effect = lower value 1.02 | S. cerevisiae deletion strains, locus YMR125W, strain sto1, stronger effect = lower value 0.923 | S. cerevisiae deletion strains, locus YMR129W, stronger effect = lower value 0.971 | S. cerevisiae deletion strains, locus YMR205C, strain PFK2, stronger effect = lower value 0.985 | S. cerevisiae deletion strains, locus YMR223W, strain ubp8, stronger effect = lower value 1.02 | S. cerevisiae deletion strains, locus YMR231W, strain pep5, stronger effect = lower value 0.976 | S. cerevisiae deletion strains, locus YMR307W, strain GAS1, stronger effect = lower value 0.965 | S. cerevisiae deletion strains, locus YNL067W, strain RPL9B, stronger effect = lower value 0.998 | S. cerevisiae deletion strains, locus YNL071W, strain lat1, stronger effect = lower value 0.986 | S. cerevisiae deletion strains, locus YNL153C, strain GIM3, stronger effect = lower value 1.01 | S. cerevisiae deletion strains, locus YNL183C, strain NPR1, stronger effect = lower value 0.951 | S. cerevisiae deletion strains, locus YNL209W, strain ssb2, stronger effect = lower value 0.968 | S. cerevisiae deletion strains, locus YNL233W, strain BNI4, stronger effect = lower value 1 | S. cerevisiae deletion strains, locus YNL248C, strain rpa49, stronger effect = lower value 0.958 | S. cerevisiae deletion strains, locus YNL250W, strain rad50, stronger effect = lower value 1 | S. cerevisiae deletion strains, locus YNL271C, strain bni1, stronger effect = lower value 0.995 | S. cerevisiae deletion strains, locus YNL298W, strain CLA4, stronger effect = lower value 1.02 | S. cerevisiae deletion strains, locus YNL307C, strain MCK1, stronger effect = lower value 1.02 | S. cerevisiae deletion strains, locus YNL322C, strain KRE1 (second series), stronger effect = lower value 0.974 | S. cerevisiae deletion strains, locus YNR049C, strain mso1, stronger effect = lower value 0.979 | S. cerevisiae deletion strains, locus YNR052C, strain pop2, stronger effect = lower value 1.02 | S. cerevisiae deletion strains, locus YOL006C, strain TOP1, stronger effect = lower value 1.09 | S. cerevisiae deletion strains, locus YOL012C, strain htz1 1.01 | S. cerevisiae deletion strains, locus YOL147C, strain pex11, stronger effect = lower value 1.01 | S. cerevisiae deletion strains, locus YOR001W, strain rrp6, stronger effect = lower value 0.982 | S. cerevisiae deletion strains, locus YOR061W, strain CKA2, stronger effect = lower value 0.999 | S. cerevisiae deletion strains, locus YOR069W, strain VPS5, stronger effect = lower value 0.993 | S. cerevisiae deletion strains, locus YOR070C, strain gyp1, stronger effect = lower value 0.982 | S. cerevisiae deletion strains, locus YOR080W, strain dia2, stronger effect = lower value 0.983 | S. cerevisiae deletion strains, locus YOR083W, strain WHI5, stronger effect = lower value 0.988 | S. cerevisiae deletion strains, locus YOR106W, strain vam3, stronger effect = lower value 0.952 | S. cerevisiae deletion strains, locus YOR136W, strain idh2, stronger effect = lower value 1.02 | S. cerevisiae deletion strains, locus YOR144C, strain elg1, stronger effect = lower value 1.01 | S. cerevisiae deletion strains, locus YOR184W, strain ser1, stronger effect = lower value 1.02 | S. cerevisiae deletion strains, locus YOR231W, strain MKK1, stronger effect = lower value 0.98 | S. cerevisiae deletion strains, locus YOR265W, strain rbl2, stronger effect = lower value 0.976 | S. cerevisiae deletion strains, locus YOR270C, strain vph1, stronger effect = lower value 0.944 | S. cerevisiae deletion strains, locus YOR290C, strain snf2, stronger effect = lower value 1 | S. cerevisiae deletion strains, locus YOR316C, strain cot1, stronger effect = lower value 1.02 | S. cerevisiae deletion strains, locus YPL051W, strain arl3, stronger effect = lower value 0.986 | S. cerevisiae deletion strains, locus YPL078C, strain atp4, stronger effect = lower value 0.961 | S. cerevisiae deletion strains, locus YPL106C, strain sse1, stronger effect = lower value 0.954 | S. cerevisiae deletion strains, locus YPL240C, strain hsp82, stronger effect = lower value 0.976 | S. cerevisiae deletion strains, locus YPL256C, strain CLN2, stronger effect = lower value 1.05 | S. cerevisiae deletion strains, locus YPR119W, strain clb2, stronger effect = lower value 1.01 | S. cerevisiae deletion strains, locus YPR141C, strain kar3, stronger effect = lower value 0.994 | S. cerevisiae deletion strains, locus YPR163C, strain tif3, stronger effect = lower value 1.01 | S. cerevisiae deletion strains, locus YPR167C, strain met16, stronger effect = lower value 1.01 | S. cerevisiae deletion strains, strain wtn01, stronger effect = lower value 1.01 | S. cerevisiae strains, strain wild type, stronger effect = lower value 0.999
